Compound activity from PubChem BioAssay.
Only some compounds are listed: those with a hit (about 22% of all), similar ones and a draw of the others.
Pf growth 48h – Primary qHTS for delayed death inhibitors of the malarial parasite plastid, 48 hour incubation | actives 5.9% (n = 310,000) | P. falciparum luciferase growth in erythrocytes, 48 h | Potency, µM (titrated, usually from 28.7 µM), most hits filed as inhibitors
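Growth was read as firefly luciferase luminescence after a 48 h, 37 C, 5% CO2 exposure of compounds to reporter-bearing P. falciparum cultures (0.1% parasitemia, 2% hematocrit final) in Albumax-supplemented RPMI 1640.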
CHX counter – Cycloheximide Counterscreen for Small Molecule Inhibitors of Shiga Toxin | cell reporter, cycloheximide protein synthesis inhibition counterscreen | actives 12% (n = 300,000) | max response, %; in the data active means max response mostly above about 13%, no sharp cut-off; inactive means mostly below about 14%; further: read at 38.3 µM for the half of the compounds with a filed dose
Pf growth 96h – Primary qHTS for delayed death inhibitors of the malarial parasite plastid, 96 hour incubation; P. falciparum luciferase reporter growth, 96 h; Potency, µM (doses to about 28.7 µM), usual class: inhibitors; actives 6.9% (n = 320,000); AID 504834, 2011
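Compounds incubated with erythrocytes infected by luciferase-expressing P. falciparum (2% hematocrit, 0.05% parasitemia final) for 96 hours, 37 C in 5% CO2. Growth inhibition scored as decreased luciferase luminescence.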
Shiga toxin inh – A qHTS for Small Molecule Inhibitors of Shiga Toxin; Vero cells, Shiga toxin protein synthesis inhibition reporter; inhibition, % at 38.7 µM; actives 9.2% (n = 290,000); in the data active means inhibition mostly above about 28%, no sharp cut-off; inactive means mostly below about 43%
LmPK inh – qHTS Assay for Inhibitors of Leishmania Mexicana Pyruvate Kinase (LmPK); Q27686; purified LmPK, Kinase-Glo ATP luminescence, 1 h; actives 0.37% (n = 290,000); AID 1721, 2009; Potency, µM (highest dose often 57.5 µM), usual class: inhibitors
Target sequence (Q27686 whole entry, looked up): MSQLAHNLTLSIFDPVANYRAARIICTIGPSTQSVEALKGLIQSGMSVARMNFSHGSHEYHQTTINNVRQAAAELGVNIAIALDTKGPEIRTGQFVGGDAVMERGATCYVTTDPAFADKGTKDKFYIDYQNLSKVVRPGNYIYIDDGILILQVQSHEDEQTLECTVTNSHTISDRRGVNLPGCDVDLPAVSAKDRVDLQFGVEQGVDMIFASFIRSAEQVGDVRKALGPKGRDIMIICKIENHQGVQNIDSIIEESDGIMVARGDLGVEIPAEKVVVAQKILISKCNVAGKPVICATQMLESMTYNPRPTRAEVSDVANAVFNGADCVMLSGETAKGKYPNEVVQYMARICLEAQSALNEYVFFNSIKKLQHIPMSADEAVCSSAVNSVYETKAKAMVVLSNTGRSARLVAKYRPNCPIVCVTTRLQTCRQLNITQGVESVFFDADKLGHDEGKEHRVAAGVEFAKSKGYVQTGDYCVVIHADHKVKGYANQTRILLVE
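Pyruvate kinase activity monitored as ATP production (luciferase luminescence). Conditions: 0.1 nM enzyme, 0.5 mM PEP, 0.1 mM ADP, 1 h, RT; normalized against uninhibited and no-enzyme wells.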
Numbers stand for hits; i = inactive; ? = inconclusive; nt = no result shown; ! = a repeat was not active; [ ] = another dose, or the depositor's remark. Unless noted, the call rests on the fitted dose curve; in most records, active means well fitted inhibition curve with a large enough effect; inconclusive means small, poorly fitted or top-dose-only effect, or another doubt; inactive means no such curve, though single readings can be large or run the other way.

SMILES | Pf growth 48h | CHX counter | Pf growth 96h | Shiga toxin inh | LmPK inh
CCN1C(N(C)C)=NC[C@@H]1Cc1ccccc1 | i | nt | i | nt | nt
CCOC(=O)C1(Cc2ccccc2)CCCN(Cc2cccc(C(C)=O)c2)C1 (stereo not given) | ? | i | i | i | i
COc1ccc(N=C2SC(C(=O)Nc3ccc(OC)cc3)CC(=O)N2CCN2CCOCC2)cc1 (stereo not given) | i | i | i | i | i
COc1cc(OC)c(C2=NOC(C(=O)Nc3ccc4c(c3)OCO4)C2)cc1Cl (stereo not given) | i[5.75 µM] | i | ? | i | i
O=C(OCC(=O)N(C1CCCCC1)C1CCCCC1)c1ccc(O)cc1 | 8.28µM | i | ? | i | i
CCOC(=O)C1CCCN(S(=O)(=O)c2cc3[nH]c(=O)c(=O)[nH]c3cc2C)C1 (stereo not given) | ? | i | ? | i | i
COc1ccc(-n2c(-c3ccc(Br)cc3)c[n+]3c2CCC3)cc1 | 6.6µM | i | ? | i | i
NC(=O)c1ncn([C@@H]2O[C@H](CO)[C@@H](O)[C@H]2O)c1N | nt | i | nt | i | nt
CSc1ccc(/C=C/C(=O)c2c(O)cc(C)oc2=O)cc1 | ? | 37 | ? | 52 | ?
Cc1csc(Nc2ccc(C(=O)O)cc2)n1 | i | i | i | 11 | i
COCC(=O)NCc1ccc2c(c1)cc(C)n2C | i | i | 4.65µM | i | i
Cc1ccc(-c2nnc(Nc3ccccc3)o2)cc1 | i | 24.1 | ? | i | 14.1µM
COc1nc2cc(C)ccc2cc1-c1noc(-c2cccnc2)n1 | nt | i | ? | i | i
C/C(=N\NC(=O)c1cccc(S(=O)(=O)N2CCCC2)c1)c1cccs1 | i | 19.0 | i | 50.0 | i
O=C1NC(=O)/C(=C\c2ccc(O)cc2O)S1 | i | i | i[5.75 µM] | i | i
COc1cccc(C(C)NC(=O)Nc2ccccc2Cl)c1 (stereo not given) | ? | i | i | i | i
CN(C)/C=C1\SC(=S)N(c2ccc(F)cc2)C1=O | ? | 33.3 | i | i | i
c1ccc(Cc2nn3c(-c4ccncc4)nnc3s2)cc1 | i | i | nt | i | i
COCCc1nnc(NC(=O)C23CC4CC(CC(C4)C2)C3)s1 | i | i | ? | nt | i
Cc1cccc(N(CC(=O)Nc2cccnc2)S(C)(=O)=O)c1 | i | i | i | i | i
O=C(Nc1cc(C(F)(F)F)ccc1N1CCOCC1)c1ccc(F)cc1 | i | i | i | i | i
CC(Cn1cnc2ccccc21)C(=O)O (stereo not given) | i | i | i | i | i
N#Cc1cn(-c2ccccc2)nc1-c1ccccc1 | i | 21 | i | i | i
CC(C)COc1ccc(C(=O)Nc2ccc(SC(F)F)cc2)cc1 | i | 24 | i | i | i
O=C(Nc1ccccc1N1CCCCC1)c1ncoc1-c1ccc(F)cc1 | 3.3µM | i | nt | i | i
SMILES | Pf growth 48h | CHX counter | Pf growth 96h | Shiga toxin inh | LmPK inh
Cc1ccc(SCCN2CCN(C)CCC2=O)cc1 | i | 28.0! | i | 77.2 | i
Cc1ccc(CSc2nc(N)cc(=O)[nH]2)cc1 | nt | i | i | i | i
O=S(=O)(c1ccc(F)cc1)c1nc(-c2ccccc2)oc1N1CCOCC1 | i | i | i | i | i
O=C(c1cc(-c2ccc(O)cc2)on1)N1CCN(c2ccccc2)CC1 | i | i | i | i | i
Cc1ccc(S(=O)(=O)NCC(=O)N2CCN(c3ccc(F)cc3)CC2)cc1 | i | i | i | i | i
O=C(CSc1nnc(CNC(=O)c2c(F)cccc2F)o1)NCc1ccc(F)cc1 | i | i | i | i | i
CCOC(=O)NC1(Nc2ccc(C)cc2)Oc2ccccc2O1 | i | 55.1 | ? | 46.4 | i
Cc1ccc(COC(=O)c2nn(C)c(=O)c3ccccc23)cc1 | i | i | i | i | i
CCOC(=O)Cc1csc(NC(=O)CCCCCN2C(=O)c3ccccc3C2=O)n1 | ? | i | ? | i | i
Cc1oc2c(c(=O)c1C)C(=O)CC(c1ccccc1)C2 (stereo not given) | ? | i | ? | i | i
CCOC(=O)c1cn2nc(Oc3cccc(F)c3)ccc2n1 | i | 31 | i | i | i
